Experimental findings from ChEMBL document CHEMBL4513216, “Probing the Open Global Health Chemical Diversity Library for Multistage-Active Starting Points for Next-Generation Antimalarials” (ACS Infect Dis, 2020) are described below.

SMILES strings stand for the structures. The whole screen tested about 69,000 compounds, of which about 8,600 (12%) showed an effect of 50% or more. This is one part of a sample in which strong results are shown more often than they occur.

The experiment deals with Plasmodium berghei. The experiment in a line: Screen against P. berghei liver stage (PbLuc), transformed with Luciferase, at 10uM. The format is functional, HepG2. The conditions noted are these: tested at 10 uM.
Regarding `CCc1nc(CN2CCCN(C(=O)CC(F)(F)F)CC2)cs1`, the INHIBITION is on record as -19.4%.
As for `CCN(C)c1ncnc2c1CCN(C(=O)c1ccccn1)CC2`, the figure is -54.5%; as for `CC(=O)Nc1ccc(C(=O)N(C)Cc2ccc(F)cc2F)s1`, 56%.
Regarding `COCCN1CCC2(CC1)CN(C(C)=O)c1ccc(C)cc12`, the INHIBITION stood at -33%.
On to `O=C(c1ccnn1-c1ccc2ccccn12)N1CCOCC1`, for which the INHIBITION was 13.1%.
`Cc1ccc(NC(=O)c2cnc(N3CCN(C)CC3)nc2C)cc1C`: the INHIBITION is recorded as 43.8%.
As for `COc1cc(N2C[C@H]3CCC[C@@H](CN4CCCC4)[C@H]3C2)ncn1`, the INHIBITION is listed as 76.5%.
On to `NC(=O)c1ccc(NC(=O)Cn2cc(-c3ccccc3)ncc2=O)cc1`, for which the INHIBITION is 26.8%.
In the case of `O=C1CN(C(=O)CN(CC2CCC2)CC(F)(F)F)CCN1`, the INHIBITION is on record as 31%.
As for `CC(=O)N(Cc1ncc(C)o1)C1CCN(Cc2cc(C)on2)C1` (stereo unspecified), the INHIBITION is on record as -16%.
Take `CNS(=O)(=O)c1cccc(C(C)NCc2ccc(F)cc2F)c1` (stereo unspecified): the INHIBITION turned out to be 65.4%.
As for `COc1ccccc1C(=O)N1CCC(O)(c2cccc(C)c2C)CC1`, the figure is 24.2%; as for `CCCn1ncc(C(=O)N2CCN(C3CCCC3)CC2)c1C`, -39.2%; as for `Cn1c(=O)c2sccc2n(Cc2ccccc2)c1=O`, 36.8%.
To `N#CC1(NC(=O)c2ccc(-c3nc(C4CC4)n[nH]3)cc2)CCSC1` (stereo unspecified) belongs 22%; to `O=C1CC(c2ccc(F)cc2)c2snc(C(=O)O)c2N1` (stereo unspecified), 15.9%.
Take `Cc1nc(CN2CCN(CC(O)CN3CCOCC3)CC2)oc1C` (stereo unspecified): the INHIBITION is on record as 4.34%.
Regarding `Cc1ccc(CN2Cc3nccn3CC(Cn3cncn3)C2)s1` (stereo unspecified), the INHIBITION is given as -9.02%.
To `CN1CCCC1c1cccc(Cc2ccc(F)cc2)n1` (stereo unspecified) belongs 100%.
For `CCSc1ccc(C(=O)N2CCCCC2C(=O)NC(C)(C)C)cn1` (stereo unspecified), the INHIBITION worked out at 29.7%.
`Cc1cccc(C(=O)N2C[C@@H]3C(CC(=O)NC(C)C)[C@@H]3C2)n1` (stereo partly specified): the INHIBITION is reported as -50.4%.
To `Cc1nc(N2CCC(O)(c3ccc(F)cc3)CC2)c2c(C)nn(C)c2n1` belongs 51.2%; to `COc1cccc2c1ccn2CCNC(=O)C1CCC1`, -46.8%.
To `CN(Cc1cnn(-c2ccccc2)n1)C1CCCN(c2cccnn2)C1` (stereo unspecified) belongs -19.4%; to `CCC(CC)Cn1ncc(N2CCOCC2)cc1=O`, 23.8%.
Consider `Cc1ccc(-n2cnc(Cl)c2CO)cc1`, for which the INHIBITION is given as 40.9%.
Regarding `O=C(NCCO)C1(Cc2ccccc2-c2cccnc2)CCOCC1`, the INHIBITION is reported as -43%.
As to `COc1cc2cc(C)c(SCCN3CCCC3)nc2cc1OC`, the INHIBITION was determined as 33.2%.
As for `COc1ccccc1NC(=O)Cc1c(C)nc2c(c1C)c(=O)[nH]n2C`, the INHIBITION was -16.5%.
Regarding `CCC(CNC1CCN(C(=O)N(C)C)CC1)Oc1ccccc1C` (stereo unspecified), the INHIBITION was determined as 18.2%.
As to `Cc1cc(C)c2cc(CNC3CCCCC3)c3nn(C)c(=O)n3c2c1`, the INHIBITION stood at 73.8%.
To `CCN(CC(=O)NC(C)(C)C)Cc1cccc2c1OCCO2` belongs 23.3%.
As for `CC1N(C)C(=O)COC12CCN(Cc1ccsc1)CC2` (stereo unspecified), the INHIBITION was determined as 63%.
Turning to `Cc1cc(N2CCN(C(=O)[C@@H]3C[C@H]4C=C[C@@H]3C4)CC2)cc(C)n1`, the INHIBITION is -1.84%.
`Cc1cc(CN(C)C(=O)NC2CCN(c3ncccn3)CC2)no1`: the INHIBITION was determined as 27.1%.
To `Cn1cccc1C(=O)N1C[C@@H]2C[C@@H](c3nc(C4CC4)cs3)O[C@@H]2C1` belongs -5.08%.
For the compound `Cc1cc(C2CCC2)nc(N2CCC3(CCNC(=O)CC3)CC2)n1`, the INHIBITION is recorded as -32.5%.
For `Cc1ccsc1CN(CCN(C)C)C(=O)C1=NNC(=O)CC1`, the INHIBITION amounted to 67.2%.
On to `OC(CN1CCN(CC2CCCCC2)CC1)c1ccccc1` (stereo unspecified), for which the INHIBITION is 93.8%.
For the compound `CCc1ncc2c(n1)CN(CC1CCCCO1)CC2` (stereo unspecified), the INHIBITION is given as 9.35%.
`CCc1nc(CN(C)CC(=O)N(C)C2CC2)cs1`: the INHIBITION is on record as 42.6%.
For `C[C@@H]1CN(C2Cc3ccccc3C2)CC[C@@]1(O)C1CCOCC1`, the INHIBITION was 10.2%.
On to `Cc1cccnc1NCCNC(=O)[C@H]1CNC[C@@H](C(=O)N2CCCC2)C1`, for which the INHIBITION is 18.5%.
`NC(=O)c1cc(NC(=O)N2CCCCCC2)ccc1F`: the INHIBITION is given as -7.9%.
As for `C1CC(CN2CC[C@@H]3O[C@@H](c4nnc(C5CC5)o4)C[C@H]3C2)CCO1`, the INHIBITION is 14.5%.
As to `COCCNC(=O)Cn1cc(OCc2ccc(F)cc2)c(=O)cc1C`, the INHIBITION is listed as 25.8%.
As for `COC(=O)CCN1CCCC1c1cccc2c1OCCO2` (stereo unspecified), the figure is 15.9%.
`Cc1ccc(N2CCC3(CCCN(C(=O)c4cccnc4)C3)C2)nn1` (stereo unspecified): the INHIBITION stood at 53.5%.
Consider `Cc1nc(C)n(C2CCCN(C(=O)CCCc3ccccn3)C2)n1` (stereo unspecified), for which the INHIBITION was -11.9%.
To `COC(=O)C(C)(C)NC(=O)c1cc(COc2ccccc2OC)[nH]n1` belongs -3%; to `Cc1csc(C(=O)N2CC(S(=O)(=O)C3CCCCC3)C2)c1`, 75.2%; to `CS(=O)(=O)N1CCC(NC(=O)COc2ccc(Cl)cc2)CC1`, -61.4%.
In the case of `COc1c(C2CCCN2C(=O)c2ccnc(C)n2)c(C)nn1C` (stereo unspecified), the INHIBITION is 3.73%.
Consider `N[C@H]1CN(C(=O)c2ccc(Cl)cc2F)C[C@@H]1C1CC1`, for which the INHIBITION amounted to 25.7%.
Take `C=C(C)COc1cccc(C(=O)N2CCC(O)(c3ccccc3)CC2)c1`: the INHIBITION was 65.6%.
Turning to `COCCc1noc(CN2CCCCC2Cn2cncn2)n1` (stereo unspecified), the INHIBITION came to 10.675%.
For `c1ccn2c(C3CCCN(c4ncnc5c4CCNC5)C3)nnc2c1` (stereo unspecified), the INHIBITION was -20.8%.
As for `COc1cccc(CN(Cc2ccco2)Cc2cnc(C)n2C)c1`, the INHIBITION came to 65.7%.
For the compound `COc1cccc(CC(=O)N2CCCC(c3nncn3C)C2)c1` (stereo unspecified), the INHIBITION was found to be -26.6%.
For the compound `Cc1sc2nc(CCN)nc(N(CCN(C)C)CC3CCCO3)c2c1C` (stereo unspecified), the INHIBITION was found to be 51.3%.
With `CCc1cc(N2CCN(c3ccc(Cl)cn3)CC2)n2nccc2n1`, the INHIBITION is listed as 81.2%.
With `CC(C)(C)c1nccc(C2(c3ccccc3Cl)CCNCC2)n1`, the INHIBITION was 72.8%.
Turning to `CS(=O)(=O)N1CCOCC2(CCN(Cc3ccoc3)CC2)C1`, the INHIBITION was found to be 35.5%.
As for `COCc1ncc(CN2CCC(Oc3ccc(OC)cc3)CC2)cn1`, the figure is 56%; as for `O=C(c1ccoc1)N1CCO[C@]2(CCC[C@H]2COCc2cccnc2)C1`, -34.7%; as for `Cc1cc(C)n(CCCN(C)c2cc(N(C)C)ncn2)n1`, 28.2%.
Turning to `Cc1nc(CN2C(=O)CCC23CCN(Cc2ccccn2)CC3)cs1`, the INHIBITION was found to be 19.4%.
As to `Clc1cccc2c1CCN(Cc1nc(CC3CC3)no1)C2`, the INHIBITION is 50.5%.
With `COc1ccc2c(c1)OCC(CNC1CCc3ncnn3C1)=C2` (stereo unspecified), the INHIBITION was 35.1%.
To `O=C1N(c2cccnc2)CCC12CCCN(Cc1ccoc1)C2` (stereo unspecified) belongs -29.3%; to `O=C(c1ccncc1)N1CCC(c2nc(O)cc(-c3ccncc3)n2)C1` (stereo unspecified), 48.3%; to `CN1CC(Oc2ccccc2)=NC(SCC(=O)c2ccccc2)=N1`, 1.98%.
To `COC(=O)c1ccc(OC)c(CN2CCN(CC(C)C)C(=O)C2C)c1` (stereo unspecified) belongs -14.1%; to `CC(C)CN1CC(C(=O)NCc2cccnc2-n2cccn2)CC1=O` (stereo unspecified), 19.5%; to `OCC1N(Cc2ccc(F)cc2)C2CCC1(O)CC2` (stereo unspecified), 39.6%.
On to `Cc1nnc(CN(C)CC(=O)NCCc2ccc(F)cc2)n1C`, for which the INHIBITION is -9.39%.
As for `Cc1nn(C)cc1C1=NS(=O)(=O)N(C)C(C(=O)Nc2ccc(Cl)cc2)=C1`, the figure is 77.7%; as for `CC(C)Oc1ccc(CNC(=O)CN(C)S(C)(=O)=O)cc1F`, 13.375%.
To `Cc1noc(C)c1CSC1CCCN(c2cnn(C)c2)C1=O` (stereo unspecified) belongs -41.9%; to `CN(C)C(=O)CO[C@@H]1CC[C@H]2[C@H]1OCCN2c1ncc(F)cn1`, 64.3%.
Regarding `O=C(NC1(c2nc(C3CC3)no2)CCCCC1)c1ccncc1`, the INHIBITION is recorded as -3.19%.
Take `CCn1cc(-n2cc3nc(N)[nH]cc-3c2=O)cn1`: the INHIBITION was determined as -8.69%.
To `CN1C(Cn2cccn2)C[C@@H]2CN(Cc3nccs3)CC[C@@H]21` (stereo partly specified) belongs 20.4%; to `COC(=O)[C@@H]1CCCN1C(=O)c1cn(CCCc2ccccc2)nn1`, 2.4%; to `CNC(=O)CN1CCOCC2(CCCN(Cc3ccsc3)C2)C1` (stereo unspecified), -17.1%.
For the compound `CCOC(=O)N1CCC(NC(=O)c2cccc(C3CCCNC3)c2)CC1` (stereo unspecified), the INHIBITION is listed as 9.72%.
As for `CCc1ccc(CCC(=O)N2CCOCC2c2ncon2)cc1` (stereo unspecified), the INHIBITION is 27.9%.
`CCCN1CCC(c2nc3ccc(C)cn3n2)CC1`: the INHIBITION is 29.4%.
For the compound `CC1CCCN(C(=O)c2ccn(COc3ccccc3)n2)C1` (stereo unspecified), the INHIBITION was determined as 27.5%.
Take `Cc1nc(NC(=O)N(C)Cc2ccsc2)nn1C`: the INHIBITION is given as 25.9%.
Turning to `O=C(CSc1ccncc1)N1C[C@@H]2CC[C@H]1CN(Cc1cccnc1)C2`, the INHIBITION was found to be 9.54%.
As for `CC(C)c1nc(CNc2ccc(N3CCC(CO)CC3)cn2)cs1`, the INHIBITION amounted to 13%.
Regarding `CC(C)NC(=O)c1cccc(NC(=O)CCCc2nc(C(C)C)no2)c1`, the INHIBITION came to -8.87%.
As for `COc1ccc(C(=O)NCCCNc2ncccn2)c(OC)c1`, the figure is 30.8%; as for `CC(C)(C)S(=O)(=O)c1ccc(N2CCC(n3cccn3)CC2)cn1`, -8.66%; as for `CC1CCN(S(=O)(=O)c2ccc(C(=O)N3CCSCC3)cc2)CC1`, -2.39%.
For `COc1ccc(C)cc1C(=O)N1CCCC(n2nc(C)nc2C)C1` (stereo unspecified), the INHIBITION is -9.37%.
`CNC(=O)c1cccc(CN2CCN(c3ccncc3)CC2)c1`: the INHIBITION is recorded as 35.1%.
For `O=C(c1c2c(N3CCCC3)ncnc2n2ccccc12)N1CCOCC1`, the INHIBITION is recorded as 36.2%.
For `O=C(NCCNC(=O)C1CCN(c2ncccn2)CC1)c1ccoc1`, the INHIBITION was 15.1%.
As for `COC(=O)CCC(=O)N1CCC2(CN(Cc3ccccc3F)C2)C1`, the figure is 22.4%; as for `CN(C)Cc1noc2c1CN(C(=O)c1ccncc1)CC2`, 39.4%; as for `COc1ccc(CNC(C)c2cn[nH]c2C)cc1` (stereo unspecified), 11.8%.
With `COCCCN1CC2(CCN(C(=O)c3ccc(=O)n(C)c3)CC2)CC1=O`, the INHIBITION amounted to -14.7%.
`CC(C)n1ccnc1CN1CCCN(C(=O)c2cnn(C)c2)CC1`: the INHIBITION is 10.9165%.
As for `COCCN1CCN(C(=O)C(c2cccc(F)c2)N(C)C)CC1` (stereo unspecified), the INHIBITION is 41.5%.
In the case of `Cn1cc(NC(=O)NCc2ccoc2)ccc1=O`, the INHIBITION came out at 47.4%.
Take `CC(NC(=O)NCCCN(C)S(C)(=O)=O)c1ccc(F)cc1` (stereo unspecified): the INHIBITION was determined as 58.5%.
To `CC(C)(C)c1n[nH]c(C2CN(Cc3nnc(C4CC4)o3)CCO2)n1` (stereo unspecified) belongs -3.2%; to `CCOc1cccc(C(=O)N2CCCn3nc(CCC(=O)O)cc3C2)c1`, -19%; to `O=C(C1CCN(c2snc3ccccc23)CC1)N1CCCCCC1`, 36.2%.
